ATG4B inh: ATG4B (human) cysteine protease inhibition; actives 0.51% (n = 340,000); inhibition, % at 8.33 µM; ATG4B cleavage of LC3-PLA2, NBD-HPC fluorescence, 1 h; AID 504462; in the data active means inhibition above about 40%
PP1 counter: counter-screen for PP5 inhibitors: inhibitors of human PP1-alpha; purified PP1alpha, OMFP fluorescence; actives 0.9% (n = 320,000); inhibition, % at 6.7 µM; AID 2235;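 active means inhibition above the mean inhibition of all tested compounds plus 3 SD, computed separately for each screening campaign, cut at about 15% in these data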
Cardio protect: myocardial damage modulation in H9c2 cells | actives 0.63% (n = 360,000) | H9c2 cardiomyocytes, H2O2 injury protection, ATPLite, 2 h | AID 588492 | protection from H2O2 cell death, % at 20 µM;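 active means compounds giving at least 50% protection of heart cells from peroxide-induced death in the single-dose screen, raw or plate-pattern-corrected value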
PP5 primary: inhibitors of human protein phosphatase 5 (PP5) | purified PP5c, OMFP substrate fluorescence | inhibition, % at 6.7 µM | actives 0.18% (n = 320,000) | AID 1987;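 active means inhibition above the campaign's mean inhibition across all tested compounds plus 3 SD, cut at about 9.5% in these data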
Target sequence (P53041 whole entry, looked up): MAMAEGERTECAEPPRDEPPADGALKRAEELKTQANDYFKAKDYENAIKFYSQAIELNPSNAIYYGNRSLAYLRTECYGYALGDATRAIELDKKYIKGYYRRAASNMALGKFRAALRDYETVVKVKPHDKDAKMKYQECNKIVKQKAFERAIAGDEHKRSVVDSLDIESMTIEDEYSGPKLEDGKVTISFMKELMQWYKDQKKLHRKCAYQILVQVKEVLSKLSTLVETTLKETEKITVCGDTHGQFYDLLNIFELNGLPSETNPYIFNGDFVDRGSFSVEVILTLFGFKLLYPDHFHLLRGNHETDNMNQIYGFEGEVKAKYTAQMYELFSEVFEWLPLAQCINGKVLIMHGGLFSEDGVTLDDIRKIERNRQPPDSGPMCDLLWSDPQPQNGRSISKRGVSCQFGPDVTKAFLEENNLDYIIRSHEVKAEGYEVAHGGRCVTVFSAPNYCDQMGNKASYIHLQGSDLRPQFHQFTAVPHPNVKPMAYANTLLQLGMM
PP1 inh confirm: human PP1 phosphatase inhibition, confirmation. AID 2358. shares compounds with PP1 counter. purified PP1alpha, OMFP substrate fluorescence. actives 52% (n = 1,900). inhibition, % at 6.7 µM;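 active means mean PP1 inhibition above a set limit taken from the earlier primary screen, cut at about 15% in these data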
PP5 counter: PP5 phosphatase inhibition, counter-screen for PP1 inhibitors; shares compounds with PP1 counter; purified PP5c, OMFP fluorescence; inhibition, % at 6.7 µM; actives 4% (n = 1,900); AID 2360;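 active means mean PP5 inhibition over triplicate wells above about 9.5% taken from the earlier PP1 screen, limit read from the data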
Hits are given with their value. In the library only some 1.9% were active in any assay of this set; here they are far more common.

How did COc1ccc(NC(=S)NC(NC(=O)c2cccc(Cl)c2)C(Cl)(Cl)Cl)c([N+](=O)[O-])c1 (centres undefined) do in these assays?
ATG4B inh: inactive; PP1 counter: 17.9; Cardio protect: inactive; PP5 primary: inactive; PP1 inh confirm: inactive; PP5 counter: inactive

Results for Cc1ccc(C(=O)N2CCN(c3ccccc3)CC2)cc1C ?
ATG4B inh: inactive; PP1 counter: 32.3; Cardio protect: inactive; PP5 primary: inactive; PP1 inh confirm: inactive; PP5 counter: inactive

What do the screens show for `COc1ccc(/C=C/C(=O)NC(=S)NNC(=O)Cc2cccs2)cc1OC`?
ATG4B inh: inactive; PP1 counter: inactive; Cardio protect: inactive; PP5 primary: inactive

What do the screens show for `Oc1ccccc1Nc1nc(NCc2ccccc2)c2ccccc2n1`?
ATG4B inh: inactive; PP1 counter: 19.1; Cardio protect: inactive; PP5 primary: inactive; PP1 inh confirm: inactive; PP5 counter: inactive

What do the screens show for `COc1cnc(-c2ccccn2)nc1Sc1ccccc1`?
ATG4B inh: inactive; PP1 counter: 55.0; Cardio protect: inactive; PP5 primary: 10.8; PP1 inh confirm: 48.2; PP5 counter: inactive

What do the screens show for `O=C(CSc1nc2ccccc2c(=O)n1-c1ccccc1)N/N=C/C=C/c1ccccc1[N+](=O)[O-]`?
ATG4B inh: inactive; PP1 counter: inactive; Cardio protect: inactive; PP5 primary: inactive

What do the screens show for `CCn1c(N2CCN(S(=O)(=O)c3ccc(F)cc3)CC2)nc2ccccc21`?
ATG4B inh: inactive; PP1 counter: inactive; Cardio protect: inactive; PP5 primary: inactive

Results for CN1C(C(=O)Nc2ccc(OC(F)(F)F)cc2)=CC(c2ccc3c(c2)OCO3)=NS1(=O)=O ?
ATG4B inh: inactive; PP1 counter: inactive; Cardio protect: inactive; PP5 primary: inactive

Results for Cc1ccc(S(=O)(=O)N2CCOCC2)cc1C(=O)Nc1ccc(S(=O)(=O)Nc2nccs2)cc1 ?
ATG4B inh: inactive; PP1 counter: 29.8; Cardio protect: inactive; PP5 primary: inactive; PP1 inh confirm: inactive; PP5 counter: inactive

Results for CCN(CC)c1ccc(N=Cc2ccc([N+](=O)[O-])o2)cc1 ?
ATG4B inh: inactive; PP1 counter: inactive; Cardio protect: inactive; PP5 primary: inactive

Results for COc1ccccc1N1C(=O)Cc2ccccc2C1=O ?
ATG4B inh: inactive; PP1 counter: inactive; Cardio protect: inactive; PP5 primary: inactive

How did C=CCC1NS(=O)(=O)OCC1C(C)C (centres undefined) do in these assays?
ATG4B inh: inactive; PP1 counter: inactive; Cardio protect: inactive; PP5 primary: inactive

How did COc1cccc(NC(=O)CNC(=O)Cn2cnc3sc(C)c(C)c3c2=O)c1 do in these assays?
ATG4B inh: inactive; PP1 counter: inactive; Cardio protect: inactive; PP5 primary: inactive

Results for COc1ccc(-c2cc(C(=O)NCCN3CCOCC3)no2)cc1OC ?
ATG4B inh: inactive; PP1 counter: 32.0; Cardio protect: inactive; PP5 primary: inactive; PP1 inh confirm: inactive; PP5 counter: inactive

Results for O=C(Nc1ccccc1C(=O)O)c1cccc(NC(=O)c2ccccc2Br)c1 ?
ATG4B inh: inactive; PP1 counter: inactive; Cardio protect: inactive; PP5 primary: inactive

What do the screens show for `COc1nc(-c2ccccc2)ccc1-c1noc(COc2ccccc2)n1`?
ATG4B inh: inactive; PP1 counter: 19.4; Cardio protect: inactive; PP5 primary: inactive; PP1 inh confirm: inactive; PP5 counter: inactive

What do the screens show for `Cc1cc(C)c(NC(=O)C2CCCO2)c(C)c1` (centres undefined)?
ATG4B inh: inactive; PP1 counter: inactive; Cardio protect: inactive; PP5 primary: inactive

What do the screens show for `Cc1cccc(-c2nnc(NC(=O)c3ccc(N4C(=O)CCC4=O)cc3)s2)c1`?
ATG4B inh: inactive; PP1 counter: 19; Cardio protect: inactive; PP5 primary: inactive; PP1 inh confirm: inactive; PP5 counter: inactive

Results for C#CCOCCOCCOCCNc1nc(N2CCN(C(=O)CCCCCCCCCCNC(=O)Cn3cc(C[C@@H](C)O)nn3)CC2)nc(N2CCN(C(=O)CCCCCCCCCCNC(=O)[C@@H](CCSC)n3cc(CCO)nn3)CC2)n1 ?
ATG4B inh: inactive; PP1 counter: inactive; Cardio protect: inactive; PP5 primary: inactive

What do the screens show for `CCOc1ccc(N=Nc2c(=O)[nH]n3c(=O)cc(C)[nH]c23)cc1`?
ATG4B inh: inactive; PP1 counter: 18.7; Cardio protect: inactive; PP5 primary: inactive; PP1 inh confirm: inactive; PP5 counter: inactive

Results for CNC[C@H](Cc1ccccc1)NC[C@@H](Cc1cccc2ccccc12)NCCc1ccc(C)cc1 ?
ATG4B inh: inactive; PP1 counter: 20; Cardio protect: inactive; PP5 primary: inactive; PP1 inh confirm: inactive; PP5 counter: inactive
